Bioassay records from PubChem.
GRK2 inh: blocks RNA aptamer binding to human GRK2; inhibition of aptamer binding, % at 10 µM; 0.59% of 330,000 active; bead flow cytometry, FAM-aptamer displacement from GRK2; P25098;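 active means inhibition of aptamer binding above 40%, roughly 3 SD of noise, on plates passing a quality check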;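 further: median bead fluorescence of bound FAM aptamer so fluorescent compounds give negative values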
Target sequence (P25098 whole entry, looked up): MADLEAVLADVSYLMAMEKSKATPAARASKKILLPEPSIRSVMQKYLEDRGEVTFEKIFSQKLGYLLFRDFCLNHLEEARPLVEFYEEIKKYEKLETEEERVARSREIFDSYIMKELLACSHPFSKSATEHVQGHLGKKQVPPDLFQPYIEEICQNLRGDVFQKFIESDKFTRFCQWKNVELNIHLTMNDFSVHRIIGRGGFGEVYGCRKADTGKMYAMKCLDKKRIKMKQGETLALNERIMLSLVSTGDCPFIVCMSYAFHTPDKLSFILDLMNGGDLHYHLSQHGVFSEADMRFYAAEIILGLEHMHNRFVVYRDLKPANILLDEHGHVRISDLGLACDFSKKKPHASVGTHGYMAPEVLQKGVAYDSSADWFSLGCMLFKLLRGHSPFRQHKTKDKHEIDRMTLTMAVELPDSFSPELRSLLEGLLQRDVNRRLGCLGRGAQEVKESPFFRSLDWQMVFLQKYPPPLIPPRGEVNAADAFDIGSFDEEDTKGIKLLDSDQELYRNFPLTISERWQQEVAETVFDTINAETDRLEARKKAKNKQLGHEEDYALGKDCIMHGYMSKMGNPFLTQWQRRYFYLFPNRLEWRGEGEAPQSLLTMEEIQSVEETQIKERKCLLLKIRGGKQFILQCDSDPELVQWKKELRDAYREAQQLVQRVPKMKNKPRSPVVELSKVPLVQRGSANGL
Pemphigus Ab inh: blocks pemphigus antibody binding to human desmoglein-3 | P32926 | DSG3-coupled beads, scFv-anti-DSG3-GFP binding, flow cytometry; hits give low values | binding (percent of control), % at 10 µM | 0.48% of 310,000 active | AID 588358;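 active means binding more than 3 SD below its plate's average and above zero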;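 further: hits lower antibody fragment binding to DSG3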
PREPL inhibitor: inhibits the human prolyl oligopeptidase-like enzyme; inhibition, % at 5.96 µM; 0.68% of 320,000 active; Q4J6C6; recombinant PREPL, fluorescence polarization activity-based probe; in the data active means inhibition above about 43%;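 further: 0% = enzyme with DMSO and 100% = wells lacking enzyme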
JMJD2C inh: blocks human GASC-1 demethylase activity | GST-JMJD2C(1-420) H3K9me3 demethylation, DELFIA europium | inhibition, % at 2.35 µM | 0.069% of 330,000 active | AID 2099;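 active means more than half of a compound's replicate wells show inhibition beyond 50%, single wells judged on their own value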;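 further: signal counts dimethyl H3K9 product captured on neutravidin plate; 0% = median of DMSO wells and 100% = 0.3 times that DMSO median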
VLA-4 inh: inhibition in a human VLA-4 binding assay | inhibition, % (about 7 µM as worked out from the volumes in the protocol) | AID 2557 | P13612 | VLA-4 expressing cells, ligand binding flow cytometry | 0.2% of 330,000 active; in the data active means inhibition above about 50%
The depositor's hits bear a star; . = no result given. Hits are enriched below; roughly 1.6% of the tested compounds scored in any of these assays.

SMILES	GRK2 inh	Pemphigus Ab inh	PREPL inhibitor	JMJD2C inh	VLA-4 inh
COc1cc(/C=N/NC(=O)COc2ccccc2[N+](=O)[O-])ccc1OC(=O)c1ccco1	3.0	92.4	100.5*	2.5	15.3
O=C(Nc1ccc(F)cc1)Nc1ccc([N+](=O)[O-])cn1	1.0	54.3*	-5.5	4.0	26.3
CC1CC(C)CN(C(=O)COC(=O)CCCN2C(=O)c3cccc4cccc(c34)C2=O)C1 (stereo not drawn)	0.0	.	21.2	21.7	4.0
COc1ccc(C(=O)NC(=S)N2CC(C)OC(C)C2)cc1OC (stereo not drawn)	56.0*	100.8	4.0	-2.9	29.3
CCOc1ccccc1NC(=O)C(=O)N/N=C/c1ccc([N+](=O)[O-])cc1	0.0	93.2*	3.5	-2.2	-2.7
CCOC(=O)C1(CCOc2ccccc2)CCN(CC(O)CO)CC1 (stereo not drawn)	1.0	89.9*	-17.6	-5.3	-5.7
CCOC(=O)N1CCN(CCC(=O)Nc2ccc(OC)cc2OC)CC1	2.0	123.3	15.1	6.7	15.4
O=C(CSc1nc2ccccc2n1CCc1ccccc1)c1ccc(O)c(O)c1	.	71.7*	.	.	.
CCOC(=O)c1ccc(S(=O)(=O)NCC(C)(C)N2CCOCC2)cc1	0.0	77.0*	15.5	4.4	40.2
COc1ccc(C(=O)Nc2ccc3oc(-c4cccc(F)c4)nc3c2)cc1OC	2.0	51.9*	-3.6	5.2	36.5
c1ccc(-c2nc(N3CCOCC3)c3ccccc3n2)nc1	2.0	.	4.1	7.4	7.5
O=C(CCc1nnc(COc2ccccc2)o1)NCc1ccccc1C(F)(F)F	3.0	101.9	22.1	-7.4	5.3
Cc1cc(OCC(=O)Nc2ncn[nH]2)ccc1Cl	0.0	98.6	-2.4	0.2	-3.4
O=C(NCC(c1ccco1)N1CCc2ccccc2C1)C(=O)Nc1ccccc1F (stereo not drawn)	1.0	102.2	-6.6	117.5	19.7
COc1ccc(NC(=O)CN(C)C(=O)c2cc3c(s2)CCCCC3)cc1	0.0	110.5	-3.0	27.2	17.6
CCC(CC)N1CCN(S(=O)(=O)c2ccc(OC)cc2)CC1	2.0	105.1	-7.1	4.1	6.9
O=C(O)c1ccc(-c2nc(-c3ccc(Cl)cc3Cl)cs2)cc1	1.0	93.2	-3.3	-21.0	-11.6
COc1ccc(CN(CCN(C)C)Cc2ccccc2)c(OC)c1	3.0	78.3*	21.1	-14.9	8.1
Cn1c(SCC(=O)N(C2CCCCC2)C2CCCCC2)nnc1-c1cccs1	3.0	99.0	-27.6	-1.6	6.5
Cc1cc(C)nc(Nc2ccc(N3CCCC3)cc2)n1	2.0	.	44.0*	4.3	-30.2
COc1ccc(-c2nnc(SCc3ccc(C(=O)O)cc3)o2)cc1OC	3.0	114.8	13.1	4.2	18.2
Cc1ccc(-c2n[nH]c(=S)n2/N=C/C=C/c2ccccc2[N+](=O)[O-])cc1	0.0	99.3	21.0	5.1	-6.7
Cc1ccc(S(=O)(=O)N2CCN(S(=O)(=O)N3CCC(C)CC3)CC2)cc1C	1.0	108.4	-2.6	-0.1	3.2
COc1ccc(CNC(=O)CCC(=O)n2ncc3cc(C)ccc32)cc1	4.0	76.0*	2.0	-13.0	7.2
COc1cccc(/C=N/NC(=O)CCc2n[nH]c(=O)[nH]c2=O)c1O	1.0	.	0.3	7.4	11.9
SMILES	GRK2 inh	Pemphigus Ab inh	PREPL inhibitor	JMJD2C inh	VLA-4 inh
O=C1c2ccccc2C(=O)N1Cc1nn2c(-c3ccc(Cl)cc3)nnc2s1	0.0	58.7*	-7.2	-15.8	-38.6
Cc1ccc(NC(=O)COC(=O)C(NS(=O)(=O)c2ccc(Cl)cc2)C(C)O)c(Br)c1 (stereo not drawn)	1.0	53.4*	2.8	0.5	13.0
CC(=O)c1sc(-c2ccccc2)cc1NS(=O)(=O)c1ccccc1	0.0	75.3*	0.3	11.1	3.1
COc1ccc(NC(=O)CN(C)S(=O)(=O)c2ccccc2)cc1	2.0	97.5	7.8	-3.7	.
Nc1nn2c(-c3ccccc3)cc(=O)[nH]c2c1N=Nc1ccc(O)cc1	6.0	99.3	36.1	51.2*	8.2
Cc1cc(O)c2c(c1O)C(=O)[C@]13C(=C2O)C(=O)[C@@H]2[C@@H](O)[C@H]1[C@@H]1[C@H](O)[C@H]3C(=O)C3=C(O)c4c(O)cc(C)c(O)c4C(=O)[C@]312	72.0*	-15.3*	20.8	.	-138.1
COc1ccc2nc(N/C(N)=N/S(C)(=O)=O)nc(C)c2c1	0.0	101.8	-1.3	4.4	-1.0
O=C(CSc1ccc(-c2ccc3c(c2)OCO3)nn1)Nc1nccs1	1.0	94.6*	-2.7	-26.2	20.8
O=C(NCc1ccncc1)/C(=N/O)c1ccccc1	0.0	75.4*	1.4	-4.1	4.1
COc1c(S(=O)(=O)NCCN2CCOCC2)ccc(Cl)c1Cl	5.0	96.8	43.8*	-2.3	9.3
CC(C)Oc1ccc(S(=O)(=O)N2CCCCC2)cc1NC(=O)CN1CCCC1c1cccs1 (stereo not drawn)	1.0	104.5	5.1	3.0	7.2
O=C(NCc1ccccc1Cl)c1cc([N+](=O)[O-])ccc1Cl	0.0	72.1*	6.8	13.5	-1.6
COc1cc(/C=C2/CC/C(=C/c3ccc(O)c(OC)c3)C2=O)ccc1O	1.0	85.9	17.4	-4.2	-67.9
Cc1ccc(-n2c(C)nnc2SCC(=O)N2CCOCC2)cc1	4.0	111.9	9.3	-3.7	5.5
CS(=O)(=O)N1CCN(c2ccc([N+](=O)[O-])c(NCc3cccnc3)c2)CC1	2.0	24.8*	3.9	-5.7	-2.6
CS(=O)(=O)c1ccc2nc(NC(=O)c3ccco3)sc2c1	1.0	93.4	-1.1	-0.4	18.1
Cc1cccc(NC(=O)CC2C(=O)NC3CCCCC3N2C(=O)c2ccccc2Cl)c1 (stereo not drawn)	2.0	89.1*	0.5	11.3	20.4
Cc1ccsc1C(=O)OCC(=O)NCc1ccc2c(c1)OCO2	0.0	51.9*	-2.7	-0.9	10.7
O=C(CCC(=O)Nc1nnc(C2CCCCC2)s1)NCc1ccccc1	0.0	.	-4.7	-13.4	-2.3
COCc1cc(C)nc(SCC(=O)Nc2cccc3cccnc23)c1C#N	0.0	23.3*	5.0	13.2	-4.3
Cc1noc(C)c1CSCC(=O)Nc1cc(S(=O)(=O)N2CCOCC2)ccc1OCC(F)(F)F	3.0	76.4*	20.5	-1.9	8.0
CCOc1ccc(N2CC(C(=O)Nc3ccncc3)CC2=O)cc1 (stereo not drawn)	0.0	54.0*	6.3	3.0	-2.5
Cc1ccccc1Nc1c(-c2ccccn2)nc2ccccn12	0.0	82.1	23.2	-8.0	4.3
O=C(N/N=C/c1ccco1)/C(=C/c1cccc([N+](=O)[O-])c1)NC(=O)c1ccccc1	4.0	106.2	47.4*	-1.3	-1.7
C1=C(c2sc3ccccc3c2-c2ccc(OCCN3CCOCC3)cc2)CCCC1	0.0	107.2	-0.7	-3.6	17.8
Cc1nnc(N/N=C\c2ccc(-c3cccc(C(=O)O)c3)o2)n1N	88.0*	102.6	7.5	9.6	-0.4
CN(Cc1ccccc1)S(=O)(=O)c1ccc(C(=O)Nc2nnc(C3CC3)o2)cc1	0.0	58.3*	1.9	-2.6	-7.8
